High-throughput results from PubChem BioAssay.
Shiga inhibitor: Shiga toxin inhibition | inhibition, % at 38.7 µM | Vero cells, Shiga toxin protein synthesis inhibition reporter | 290,000 tested, 9.2% active; in the data active = inhibition mostly above about 28%, no sharp cut-off; inactive = mostly below about 43%; note: 0% is about no effect
Sm TGR block: inhibitors of Schistosoma mansoni thioredoxin glutathione reductase; Q962Y6; purified TGR, DTNB reduction, TNB absorbance 405 nm; Potency, µM (series often up to 114 µM), without a hit: at the top dose activity change, negative = inhibition, hits mostly inhibitors; 360,000 tested, 3% active; note: potency is the fitted concentration of half-maximal effect; % is set by controls: 0 for no effect and ±100 for the full control effect; nearly all actives have a fitted effect of over 60% in size
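Kinetic colorimetric format: TGR-catalysed, NADPH-driven DTNB reduction monitored via TNB absorbance. Enzyme dispensed at 20 nM; compound exposure 15 min at room temperature before reaction start.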
Giardia FBPA inh: Giardia lamblia aldolase inhibition. Potency, µM (highest dose often 59.6 µM), inactives show at the highest dose activity, negative = inhibition, hits mostly inhibitors. 290,000 tested, 0.71% active. purified Giardia FBPA. A8B2U2; note: potency is the fitted concentration of half-maximal effect; % is set by controls: 0 for no effect and ±100 for the full control effect; nearly all actives have a fitted effect of over 55% in size
Target sequence (A8B2U2 whole entry, looked up): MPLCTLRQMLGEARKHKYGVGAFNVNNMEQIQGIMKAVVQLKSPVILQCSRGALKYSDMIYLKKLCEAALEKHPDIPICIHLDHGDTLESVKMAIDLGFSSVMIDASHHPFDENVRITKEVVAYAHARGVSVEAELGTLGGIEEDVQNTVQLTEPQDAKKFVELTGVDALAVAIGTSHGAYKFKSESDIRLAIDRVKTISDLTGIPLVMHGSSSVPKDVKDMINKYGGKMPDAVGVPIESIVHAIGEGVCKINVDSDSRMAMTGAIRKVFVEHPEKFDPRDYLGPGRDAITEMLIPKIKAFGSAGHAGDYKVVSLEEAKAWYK
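Giardia FBPA (40 nM reagent) was preincubated 10 min at RT with compound (up to 57.5 uM final), then substrate plus GAPDH/TPI/NAD/arsenate coupling system with diaphorase/resazurin was added; resorufin fluorescence (525/598 nm) was read after 20 min.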
Cycloheximide cs: counter-screen for Shiga toxin inhibitors: cycloheximide protein synthesis inhibition; cell reporter, cycloheximide protein synthesis inhibition counterscreen; max response, %; 300,000 tested, 12% active; AID 2314; in the data active = max response mostly above about 13%, no sharp cut-off; inactive = mostly below about 14%; note: read at 38.3 µM for the half of the compounds with a filed dose; 0% is about no effect
LmPK inh: inhibitors of Leishmania mexicana pyruvate kinase; purified LmPK, Kinase-Glo ATP luminescence, 1 h; Potency, µM (doses to about 57.5 µM), inactives show top-dose activity change, negative = inhibition, most hits filed as inhibitors; 290,000 tested, 0.37% active; Q27686; AID 1721; note: potency is the fitted concentration of half-maximal effect; % is set by controls: 0 for no effect and ±100 for the full control effect
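Purified LmPK (0.1 nM) with 0.5 mM PEP and 0.1 mM ADP in imidazole buffer pH 7.2 with MgCl2/KCl, 1 h at room temperature. ATP formed was read by luciferase luminescence and normalized to no-enzyme and uninhibited controls.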
TbPYK inhibitor: T. brucei pyruvate kinase inhibition; TbPYK enzyme, Kinase-Glo Plus ATP luminescence, 45 min; Potency, µM (doses to about 76.8 µM), inactives show at the highest dose activity, negative = inhibition, most hits filed as inhibitors; 410,000 tested, 0.12% active; AID 624173; note: potency is the fitted concentration of half-maximal effect; % is set by controls: 0 for no effect and ±100 for the full control effect; nearly all actives have a fitted effect of over 50% in size
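Quantitative HTS: titrated library compounds versus trypanosomal pyruvate kinase in TEA buffer (pH 7.2) containing KCl, MgCl2, BSA and Tween-20. Reactions were initiated with ADP, 130 uM final. Kinase-Glo Plus luminescence was read after 45 min at RT.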
The depositor's hits bear a star; ? = inconclusive; · = not tested or not shown; [ ] = another dose, or the depositor's remark. This is one part of a sample in which hits are shown more often than they occur. Unless noted, calls come from the whole dose curve; as a rule, active = well fitted curve in the direction sought with a large enough effect; inconclusive = small, poorly fitted or top-dose-only effect, or another doubt; inactive = no such curve, though single readings can be large; an effect the other way counts as inactive or inconclusive.

SMILES	Shiga inhibitor	Sm TGR block	Giardia FBPA inh	Cycloheximide cs	LmPK inh	TbPYK inhibitor
Oc1cccc(C=NNc2ccccn2)c1	·	·	·	·	·	1%
COc1ccccc1OC(C)C(=O)Nc1c(C(=O)c2ccc(Cl)cc2)oc2ccccc12 (stereo not given)	·	2%	·	·	·	-4%
O=C1CCC(CCC(=O)N2CCCC(C(=O)c3cccc(C(F)(F)F)c3)C2)=NN1 (stereo not given)	15	11%	9%	11*	1%	-4%
Cc1c(C(=O)Nc2ccc(-c3nc4cc(Cl)ccc4o3)cc2)oc2ccccc12	·	-6%	·	·	·	1%
COc1ccc(/C=C/C(=O)Nc2ccccc2)cc1S(=O)(=O)N1CCOCC1	17	2%	-4%	11*	3%	-6%
Cc1nn(CC(=O)Nc2ccc(N3CCOCC3)cc2)c(C)c1[N+](=O)[O-]	·	·	·	·	·	5%
COc1ccc(NC(=O)CC2C(=O)N(c3ccc(F)cc3)C(=O)N2Cc2ccc3c(c2)OCO3)cc1 (stereo not given)	·	2%	·	·	·	-9%
COc1ccccc1C(=O)NCCOc1ccc(C(C)(C)C)cc1	-5	2%	6%	1	10%	5%
Nc1c(C(=O)O)sc2nc(-c3ccccc3)cc(-c3ccccc3)c12	-2	-9%	14%	-4	-1%	-10%
Cc1cccc(/C(N)=N/OC(=O)c2cccc3ccccc23)c1	59*	0%	·	21*	-6%	·
Nc1ccc(S(=O)(=O)NCc2ccccn2)cc1	3	-19%	-5%	-2	-2%	-1%
COC(=O)c1c(NC(=O)CS(=O)(=O)c2ccc(C)cc2)sc2c1CCCCC2	16	-19%	·	-2	·	2%
CC(=O)c1ccc(NC(=O)Nc2sc(NS(=O)(=O)c3ccccc3)nc2C)cc1	4	35µM*	?	8	4%	-4%
C=CCN(CC=C)C(=O)c1c(OC)cccc1OC	-15	-13%	4%	-3	1%	-2%
CCOc1ccc(NC(=O)Cn2nnc(C(=O)NCCc3ccccc3)c2N)cc1	·	1%	·	·	·	0%
Cc1cnc(CNC(=O)c2ccc3oc(C(C)C)nc3c2)[nH]1	20	1%	·	14	-6%	2%
O=S1(=O)CCN2C(=N1)Sc1c2ccc2c1CCCC2	69*	18%[11.4 µM]	-23%	25*	6%	-18%
CCOc1ccc(C2C(C(=O)c3ccco3)=C(O)C(=O)N2CCN2CCOCC2)cc1 (stereo not given)	54*	?	?	26*	-11%	-7%
CCc1ccc(OCC(=O)Nc2ccc(S(=O)(=O)Nc3onc(C)c3C)cc2)cc1	·	-9%	·	·	·	-1%
O=C(N/N=C/c1ccc(OCC(=O)N2CCCCC2)cc1)c1ccccc1	40	32%	1%	30*	2%	2%
O=C(Nc1ccccc1)C1=C[C@H](c2ccc(Br)cc2)C[C@H](OCc2ccc(CO)cc2)O1	69*	1%	-11%	41*	4%	0%
O=C(N/N=C/c1ccc2c(c1)OCO2)c1cc2ccccc2o1	17	-6%	4%	12*	2%	-4%
CCC(C)c1ccc(NC(=O)C/C(C)=N/NC(=O)c2cnccn2)cc1 (stereo not given)	48*	-16%	-17%	24*	0%	-1%
Cc1ccc(NC(=S)NCC(C)C)cc1	40*	3%	1%	35*	0%	-12%
C=C1/C(=C/C=C2\CCCC3(C)[C@@H]([C@H](C)/C=C/C=C/C(O)(CC)CC)CC[C@@H]23)C[C@@H](O)C[C@@H]1O (stereo not given in full)	·	·	·	·	·	-1%
SMILES	Shiga inhibitor	Sm TGR block	Giardia FBPA inh	Cycloheximide cs	LmPK inh	TbPYK inhibitor
CCCCOc1ccccc1CC1C(=O)Nc2ccc(Br)cc21 (stereo not given)	·	-3%	·	·	·	·
COc1ccc(OC)c(NC(=O)CSc2ccnc(=O)[nH]2)c1	·	-1%	·	·	·	1%
N#Cc1c(Cl)nsc1NN	70*	-29%	2%	29*	?	-7%
COc1ccc(NC(=O)N2CC3(CCN(C(=O)c4ccc(OC)cc4)CC3)C2)cc1	·	·	-1%	·	·	1%
CCN(CC)S(=O)(=O)c1ccc(NC(=O)c2ccc(CN3CCOCC3)cc2)cc1	5	-1%	-1%	1	2%	4%
CC(C)OC(=O)c1cccc2c1C(=O)c1ccccc1-2	74*	-8%	-5%	38*	-1%	2%
Cc1ccc(-c2nc3ccccc3s2)cc1NC(=S)NC(=O)c1cccc2ccccc12	80*	7%	1%	35*	0%	-26%
Cc1cc(C)c(C(=O)C(C)OC(=O)c2ccccn2)cc1C (stereo not given)	0	1%	·	-3	-5%	-6%
CC1(OC(=O)C2CCCC2)C(=O)C=C2C=C3CCCN3C=C2C1=O (stereo not given)	·	·	?	·	-6%[11.5 µM]	·
COc1ccc(-n2c(CN3CCC(C)CC3)nc3ccc([N+](=O)[O-])cc3c2=O)c(OC)c1	-1	?	-15%	-3	7%	-2%
COc1ccc(C2C(C(N)=O)=C(C)Nc3ncnn32)cc1 (stereo not given)	38	3%	3%	22*	-3%	1%
O=C(Nc1ccccc1Cl)OC1CCCCC1	100*	3%	9%	22	-1%	-2%
O=c1[nH]c(/C=C/c2ccccc2F)nc2ccccc12	71*	-6%	9%	34*	-14%	6%
COc1cccc(-c2nc3c(C#N)c[nH]n3c2NC2CCCC2)c1OC	·	-2%	·	·	·	3%
O=C(CSc1ccccc1)Nc1nc2ccccc2[nH]1	84*	-4%	-5%	28*	-1%	-1%
O=C(N[C@H]1CCCc2ccccc21)O[C@@H]1C(=O)c2cc(Br)ccc2O[C@H]1c1ccc2c(c1)OCO2	·	·	1%	·	·	·
O=C(CSc1nnc2c(n1)[nH]c1ccc(F)cc12)NCc1ccc(F)cc1	2	3%	-9%	-4	-3%	0%
COc1ccc(N/C=C/C(=O)c2ccc(OC)c(OC)c2)cc1	56*	0%	-14%	24*	-7%	-6%
C=CCn1c(C)cc(C2=NNC(=NCc3ccccc3)SC2)c1C	111*	-33%	-9%	62*	7%	-23%
O=C(Nc1ccc2ccccc2c1)N1CCN(c2ncccc2C(F)(F)F)CC1	-17	-2%	?	1	-3%	-12%
CC1(C)Cc2c(C#N)c(N)n(-c3ccccc3)c(=S)c2CO1	-3	-13%	-22%	1	7%	-1%
CCc1ccccc1NC(=O)c1cnn(-c2ccccc2)c1C	36*	0%	0%	16*	-7%	-3%
COC(=O)c1ccccc1NC(=O)c1noc2c1CSc1ccccc1-2	·	3.5µM*	·	·	·	-3%
Cc1c2ccccc2nc2c(F)c(N(C)C)c(F)c(F)c12	23	-26%	-20%	28*	-4%	-16%
